Shown are actives, neighbours in structure and some others; about 3.1% of the full set was active somewhere.
Tau FP inhib – inhibitors of human tau fibril formation | P10636 | K18 P301L tau heparin fibrillization, Alexa594 FP, 6 h | Potency, µM (series often up to 57.7 µM), for the others: at the highest dose activity, negative = inhibition, usual class: inhibitors | hit rate 0.39% among 280,000; also: nearly all actives have a fitted effect of over 55% in size
Target sequence (P10636 561-689 P618L limits assumed): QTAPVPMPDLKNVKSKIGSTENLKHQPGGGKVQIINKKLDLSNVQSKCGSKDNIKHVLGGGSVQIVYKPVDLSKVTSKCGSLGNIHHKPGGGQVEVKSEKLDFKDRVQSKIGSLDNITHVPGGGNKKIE
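Human tau K18 […] P301L fragment, 15 uM unlabeled plus 0.24 uM Alexa 594-labeled tau (final), with compound and 20 uM heparin in 100 mM sodium acetate pH 7; 6 hr at 37 C, then Alexa 594 FP read.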
TR SRC2 fluor cs – counter-screen for TRb-SRC2 inhibitors: fluorescence interference | TRb/SRC2 Texas Red total fluorescence interference | Potency, µM (titrated, usually from 106 µM), for inactives: at the highest dose fluorescence change, negative = quenching | hit rate 0.29% among 280,000 | AID 1479; active = well fitted curve in either direction with a large enough effect; inconclusive = small, poorly fitted or top-dose-only effect
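Human TRβ ligand-binding domain (0.6 uM) and Texas Red SRC2 peptide (20 nM) in Tris buffer with 1 uM T3 and 5% DMSO were incubated with pinned compound for 5 hr at ambient temperature. Total fluorescence was computed as S + 2P (555/632 nm).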
Tau ThT inhib – inhibitors of human tau fibril formation, thioflavin T binding; Potency, µM (top dose mostly 57.4 µM), for inactives: at the top dose activity, negative = inhibition, most hits filed as inhibitors; recombinant tau K18 P301L, heparin-induced fibrillization, ThT fluorescence; hit rate 2.1% among 270,000; AID 1460; P10636; also: nearly all actives have a fitted effect of over 55% in size
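Recombinant human tau K18 fragment […] carrying P301L, 15 uM unlabeled plus 0.24 uM Alexa 594-labeled, was fibrillized with 20 uM heparin in 100 mM sodium acetate pH 7 for 6 hr at 37 C; 30 uM ThT fluorescence read after 1 hr.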
Tau fluor counter – counter-screen for tau fibril formation inhibitors; tau K18 P301L (four-repeat tau fragment) Alexa594 fluorescence, heparin fibrillization; Potency, µM (titrated, usually from 57.7 µM), for inactives: at the top dose activity change, negative = decrease; hit rate 0.93% among 280,000; AID 1463; also: nearly all actives have a fitted effect of over 55% in size
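Human K18 P301L tau (15 uM unlabeled plus 0.24 uM Alexa 594-labeled, final) in 100 mM sodium acetate pH 7 was mixed with compound and 20 uM heparin and incubated 6 hr at 37 C.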
TRb-SRC2 inh – disrupts binding of human TR beta to SRC2 | P10828 | TRbeta-SRC2 peptide binding, fluorescence polarization; receptor liganded with 1 µM T3 | hit rate 0.065% among 280,000 | Potency, µM (highest dose often 106 µM), for the others: at the highest dose activity change, negative = inhibition, actives largely listed as inhibitors;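 also: plate controls were bound peptide for no effect and peptide without receptor for full effect; nearly all actives have a fitted effect of over 50% in size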
Target sequence (P10828 whole entry, looked up): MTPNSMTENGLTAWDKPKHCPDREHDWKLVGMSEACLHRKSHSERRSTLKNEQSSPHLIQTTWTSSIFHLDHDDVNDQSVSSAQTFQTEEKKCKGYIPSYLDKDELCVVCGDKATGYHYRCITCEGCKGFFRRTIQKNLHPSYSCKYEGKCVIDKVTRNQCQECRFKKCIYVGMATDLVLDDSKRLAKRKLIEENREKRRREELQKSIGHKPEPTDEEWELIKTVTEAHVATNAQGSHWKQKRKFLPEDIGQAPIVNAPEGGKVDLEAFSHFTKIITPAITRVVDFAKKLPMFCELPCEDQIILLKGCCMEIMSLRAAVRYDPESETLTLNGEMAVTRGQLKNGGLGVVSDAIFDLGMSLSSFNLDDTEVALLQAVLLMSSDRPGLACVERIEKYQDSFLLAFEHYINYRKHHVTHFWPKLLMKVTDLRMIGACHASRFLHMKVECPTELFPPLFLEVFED
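Each compound concentration gave % activity, normalized to unbound and bound Texas Red SRC2 controls, from polarization read after 5 hr ambient incubation with T3-loaded human TRb LBD.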
* hit, by the source's call; ? = inconclusive; nt = no result shown; [ ] = remark or other dose. Unless noted, calls follow the shape of the dose curve; as a rule, active = well fitted curve in the direction sought with a large enough effect; inconclusive = small, poorly fitted or top-dose-only effect, or another doubt; inactive = no such curve, though single readings can be large; an effect the other way counts as inactive or inconclusive. Unless noted, % is scaled to controls: 0 for no effect and ±100 for the full control effect; potency is read from the fitted curve at half-maximal effect.

SMILES	Tau FP inhib	TR SRC2 fluor cs	Tau ThT inhib	Tau fluor counter	TRb-SRC2 inh
O=[N+]([O-])c1cc(/C=N/n2cnnc2)ccc1N1CCCC1	5%	-1%	7.9µM*	-9%	-7%
O=C1Nc2ccccc2/C1=N\N=C\C1=C(N2CCOCC2)C(=C\c2ccccc2)/CC1	?	-1%	7.1µM*	?	7%
CC1=C(C(=O)Nc2ccccc2Br)C2(CCC(C)CC2)OC1=O (stereo unspecified)	1%	-24%	-5%	-8%	0%
C[Si](C)(C)O[Si](C)(C)O[Si](C)(C)C	nt	2%[201 µM]	nt	nt	3%[201 µM]
CC(C)(C)NC(=O)COC(=O)c1ccc(NC(=O)CC#N)cc1	2%	1%	-7%	-4%	-6%
CCn1cc(CNC(=O)c2cc(-c3ccc(C)cc3)nc3ccc(Br)cc23)c(C)n1	-11%	?	-8%	-10%	1%
COc1ccc(N2CCN(CCCNC(=O)c3nnc(Cc4ccccc4Cl)o3)CC2)cc1	7%	0%	?	-20%	8%
CCOC(=O)C(NC(C)=O)(N1CCOCC1)C(F)(F)F (stereo unspecified)	?	2%	?	-7%	2%
CC1=C/C(=N\OS(=O)(=O)c2ccccc2)C(C(C)C)=CC1=O	?	2%	10µM*	-26%	-6%
C=CCOC(=O)C(C(C)=O)C(NC(=O)OC)c1cccc(C(F)(F)F)c1 (stereo unspecified)	-6%[11.6 µM]	4%[11.2 µM]	-1%[11.5 µM]	-4%[11.6 µM]	4%[11.2 µM]
O=C(CNc1ccc2ccccc2c1)N/N=C/c1ccc([N+](=O)[O-])o1	2%	-2%[53 µM]	?	14µM*[quencher]	-5%[53 µM]
Cc1ccc(/C=C2/SC(=O)NC2=S)o1	10µM*	-12%	4.5µM*	?	-25%
Nc1[nH]n(-c2ccccc2)c(=O)c1N=Nc1ccccc1	12%	-7%	2.5µM*	5µM*[quencher]	-2%
COc1cc(O)c2c(=O)cc(-c3ccc(OC)c(-c4c(O)cc(O)c5c(=O)cc(-c6ccc(O)cc6)oc45)c3)oc2c1	?	-6%	-17%	?	18%
N#CC1=C2SCC(O)(c3ccccc3)N2C(=O)CC1c1ccccc1 (stereo unspecified)	6%	0%	?	-22%	-5%
O=C(O)c1ccc2cc(-c3ccc(O)c(C45CC6CC(CC(C6)C4)C5)c3)ccc2c1	?	-5%	28µM*	?	14%
O=C(Cn1c(SCc2ccccc2F)nc2ccncc21)Nc1ccccc1C(F)(F)F	-8%	-1%	0%	-10%	4%
O=C(Cn1nc(N2CCN(c3ccccc3)CC2)ccc1=O)NCc1cccc(Cl)c1	4%	0%	-17%	-23%	5%
NCCC[C@@H](N)C(=O)O	-5%	-1%	7%	-1%	-11%
Nc1n[nH]c(N)c1N=Nc1ccc2c(c1)OCO2	1%	-7%	14µM*	-30%	4%
COc1cccc(C2C(C(=O)Nc3ccccc3OC)=C(C)Nc3nc4ccccc4n32)c1 (stereo unspecified)	-12%	1%	-1%	?	-3%
COc1ccc(OC)c(Nc2nc(-c3sc(NC(=O)C(C)(C)C)nc3C)cs2)c1	14%	-1%	?	14µM*[quencher]	5%
COc1ccc(Nc2nc(N/N=C/c3ccc(N(C)C)cc3)nc(C)c2[N+](=O)[O-])cc1	9%	-1%	3.2µM*	11µM*[quencher]	0%
COc1cccc(CNc2ccc(N3CCC(C)CC3)cc2)c1OC	?	4%	18µM*	?	-4%
CC1=CC(=O)C=C(C)C1=NOC(=O)/C=C\c1ccccc1	?	-2%	16µM*	-17%	2%
SMILES	Tau FP inhib	TR SRC2 fluor cs	Tau ThT inhib	Tau fluor counter	TRb-SRC2 inh
O=C(Nc1cccc(F)c1)C1CCN(S(=O)(=O)c2ccc3[nH]c4c(c3c2)CCCCC4)CC1	-2%	-2%	-13%	28µM*[quencher]	4%
COc1ccc(C(=O)c2coc3c2C(=O)C(=O)c2ccccc2-3)cc1	?	-3%	2.8µM*	?	-3%
CC1(C)CC(=O)C(C=NC2CCCCC2)=C(O)C1	2%	0%	7%	9%	4%
CCC(=O)N1CCN(c2cc(N3CCN(C)CC3)c(F)cc2[N+](=O)[O-])CC1	4%	-7%	-10%	-2%	1%
COc1ccccc1OCC(=O)OC/C(O)=C(\C#N)c1nc2ccccc2[nH]1	6%	2.5µM*[quencher]	0%	-6%	?
COC(=O)C1=C(C)NC(C)=C(C(=O)OCCSc2ccccc2)[C@@H]1C	10%	0%	-19%	16µM*[quencher]	9%
Nc1cc(N)cc(C(=O)OCC(=O)Nc2cc(S(=O)(=O)N3CCCCC3)ccc2Cl)c1	15%	0%	-1%	?	7%
Cc1ccc(S(=O)(=O)NC2OC(=O)C(Cl)=C2Cl)cc1 (stereo unspecified)	?	-4%	28µM*	-19%	-15%
Cc1ccc2nc(/C(C#N)=C\c3ccc(Oc4ccc([N+](=O)[O-])cn4)cc3)[nH]c2c1	3%	-2%	5µM*	?	2%
C=C(Nc1ccc(OC)cc1)C(=O)OC	?	0%	-6%	-10%	-2%
CCc1cccc(NC(=O)Cn2c(C(=O)OC)cc3occc32)c1	-1%	-20%	-2%	-13%	3%
CCOC(=O)C1(C)C=C(Nc2cccc(OC)c2)C(=O)N1c1ccccc1 (stereo unspecified)	1%	-1%	?	-30%	-2%
Cn1c(SCc2ccccn2)nc2c1c(=O)[nH]c(=O)n2C	4%	-4%	-1%	-11%	4%
Fc1ccc2[nH]c3c(N4CCc5ccccc5C4)ncnc3c2c1	-4%	-2%	-6%	?	8%
Cn1c(C(=O)NC2CCCC2)cc2c(=O)n(C)c3ccccc3c21	6%	-3%	-9%	2%	-1%
CCOc1ccc(NC(=O)c2c(NCc3cccs3)sc3c2CCC(C)C3)cc1 (stereo unspecified)	4%	355µM*[quencher]	?	-24%	-21%
Cc1c(N=Nc2ccc(O)cc2)c(=O)n(-c2ccccc2)n1C	3%	-1%	2%	-6%	0%
O=C1/C(=C/c2ccco2)SC(=S)N1C1CCS(=O)(=O)C1 (stereo unspecified)	?	2%	28µM*	?	4%
COc1ccccc1NS(=O)(=O)c1ccc(N/N=C/c2ccccc2OCC(=O)O)c([N+](=O)[O-])c1	1%	-16%	10µM*	?	3%
N#Cc1cc2c(nc1SC1CCCCC1O)CCCC2 (stereo unspecified)	0%	1%	-7%	-5%	7%
O=C(c1ccc(N2CCCCC2)c([N+](=O)[O-])c1)N1CCN(c2ccccn2)CC1	8%	1%	?	-7%	1%
CC(C)c1ccc(Nc2nc3ccc(C(=O)c4ccccc4)cc3n3cnnc23)cc1	-1%	0%	6%	-13%	0%
O=S(=O)(c1cccs1)N1CN(Cc2ccc(Cl)cc2)c2nc3ccccc3nc21	-16%	-3%	4%	-11%	-3%
C[C@H]1/C=C\CC(=O)NCc2cccc(c2)CNC(=O)N[C@H]1c1ccccc1	-1%	-1%	-2%	-2%	8%
